Our source for the growth values is PubChem BioAssay (NCI).

Each structure is given as a SMILES string. This is part of a sample that, as a whole, favours compounds with a hit. Of some 83,000 tested, about 20% had one in any assay.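 Note: values are percent growth. 100 is the growth of untreated cells, values between 100 and 0 indicate rising inhibition; between -100 and 0 indicates cell death.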 Values without a mark were called inactive. Calls of active or inactive are those of the source. The calls were made as follows: active = growth percent below 10; inactive = the rest.

Among the test systems are T-47D breast; BT-549 breast; MDA-MB-435 melanoma; SW-620 colon; MCF7 breast; HCT-116 colon; HCC-2998 colon; KM12 colon; MDA-MB-468 breast.
Holding throughout (experiment): NCI-60 one-dose screen, 48 h (100 = growth as untreated, 0 = no growth, -100 = all killed)
What all share (conditions): 10 µM unless noted

Regarding `CS(=O)(=O)Nc1cc(-c2ccc3ncnc(Nc4ccc(OCc5cccnc5)c(Cl)c4)c3c2)cnc1Cl`, the growth was -39% (active) in the assay with T-47D breast; -55.6% (active) in the assay on BT-549 breast; -9.37% (active) in the assay with MDA-MB-435 melanoma; 6.78% (active) in the assay with SW-620 colon; -8.39% (active) in the assay on MCF7 breast; -71.6% (active) in the assay with HCT-116 colon. Also, the values for the growth with HCC-2998 colon, with KM12 colon and in the assay on MDA-MB-468 breast were -60.4% (active), 10.8% and -81.3% (active), respectively.

For `NS(=O)(=O)c1ccc(Nc2nc(N/N=C/c3cc(Br)c(O)c(Br)c3)nc(Nc3ccccc3)n2)cc1`, the growth is 25.5% in the assay with T-47D breast; -14.3% (active) in the assay with BT-549 breast; 56.5% in the assay on MDA-MB-435 melanoma; 41.2% in the assay with SW-620 colon; 37.7% in the assay on MCF7 breast; 28.9% in the assay on HCT-116 colon. In addition, the growth in the assay with HCC-2998 colon is 5.2% (active); in the assay on KM12 colon, 61.7%; with MDA-MB-468 breast it was -57.4% (active).

As for `O=c1[nH]c2ccccc2cc1CSc1ccccc1Nc1nccc(-c2ccc3c(c2)OCO3)n1`, the growth was 83.6% in the assay with T-47D breast; 67.6% in the assay on BT-549 breast; 98.8% in the assay on MDA-MB-435 melanoma; 93.2% with SW-620 colon; 69.2% in the assay with MCF7 breast; 93.2% in the assay on HCT-116 colon. For the same molecule, the growth in the assay on HCC-2998 colon was 116%; in the assay with KM12 colon, 99.3%; in the assay with MDA-MB-468 breast, 84.4%.

For `O=C(Nc1ccc(-c2ccc3c(c2)NC(=O)/C3=C\c2ccc[nH]2)cc1)Nc1cccc(Cl)c1`, the growth in the assay on T-47D breast was -1.23% (active); in the assay on BT-549 breast, -1.48% (active); with MDA-MB-435 melanoma, 10.1%; with SW-620 colon, 13.9%; in the assay on MCF7 breast it was -9.34% (active); with HCT-116 colon, 2.08% (active). Also, the figures for the growth in the assay on HCC-2998 colon, in the assay on KM12 colon and in the assay on MDA-MB-468 breast were -24.2% (active), -22.3% (active) and -55.5% (active), respectively.

With `O=C(Nc1nc2ccc([N+](=O)[O-])cc2s1)Nc1ccccc1F`, the growth in the assay on T-47D breast was -5.6% (active); in the assay on BT-549 breast it was -13.8% (active); in the assay with MDA-MB-435 melanoma, 12.7%; with SW-620 colon it was 16.6%; in the assay with MCF7 breast it was -0.503% (active); with HCT-116 colon, 3.1% (active). For the same molecule, the results for the growth with HCC-2998 colon, in the assay with KM12 colon and in the assay with MDA-MB-468 breast were 23.8%, 13.6% and -15.4% (active), respectively.

Take `O=C(c1ccc(O)cc1)C1[C@H](c2ccc(Cl)cc2)[C@@H](c2ccccc2)NC12C(=O)Nc1ccc(Br)cc12` (stereo partly specified): the growth in the assay with T-47D breast is 2.46% (active); in the assay on BT-549 breast it was -76.6% (active); in the assay with MDA-MB-435 melanoma it was -41.1% (active); in the assay on SW-620 colon it was -58.1% (active); with MCF7 breast, -22.1% (active); in the assay on HCT-116 colon, -75% (active). Further, the results for the growth in the assay on HCC-2998 colon, in the assay with KM12 colon and in the assay with MDA-MB-468 breast were -88.6% (active), -25.4% (active) and -61.1% (active), respectively.

Turning to `CC1CCc2c(sc3nc(SCC(=O)c4cccc([N+](=O)[O-])c4)n(-c4ccccc4)c(=O)c23)C1` (stereo unspecified), the growth with T-47D breast was 86.8%; in the assay with BT-549 breast it was 94.5%; with MDA-MB-435 melanoma it was 90.8%; with SW-620 colon it was 71.1%; in the assay with MCF7 breast it was 86.5%; in the assay with HCT-116 colon, 25%. Besides, the growth was 105% in the assay on HCC-2998 colon, 93.5% in the assay on KM12 colon and 83% with MDA-MB-468 breast.

Turning to `CCCCNc1ccc2c3c(cccc13)C(=O)N(c1cccc(-c3nn(-c4ccccc4)cc3-c3nc4ccccc4s3)c1)C2=O`, the growth is 101% in the assay with T-47D breast; 117% in the assay with BT-549 breast; 106% with MDA-MB-435 melanoma; 105% with SW-620 colon; 109% with MCF7 breast; 98.9% in the assay on HCT-116 colon. The results for the growth in the assay with HCC-2998 colon, in the assay with KM12 colon and with MDA-MB-468 breast were 119%, 108% and 97.7%, respectively.

Take `O=C1CCC(N2C(=O)c3cccc(NCCCCCC(=O)N4CCN(c5ccc6nc7c(nc6c5C(F)(F)F)C(=O)c5ncccc5C7=O)CC4)c3C2=O)C(=O)N1` (stereo unspecified): the growth in the assay on T-47D breast was -41.1% (active); with BT-549 breast it was -76.8% (active); in the assay with MDA-MB-435 melanoma it was -79.8% (active); in the assay on SW-620 colon it was -50.9% (active); with MCF7 breast, -71.6% (active); in the assay on HCT-116 colon, -86% (active). For the same molecule, the growth in the assay on HCC-2998 colon was -98% (active); in the assay with KM12 colon, -49.6% (active); with MDA-MB-468 breast, -49.9% (active).

In the case of `COc1ccc2[nH]cc(-c3cc4nc(-c5cn(C)c6ncccc56)cc(N)n4n3)c2c1`, the growth in the assay on T-47D breast is 33.3%; in the assay with BT-549 breast, -8.26% (active); with MDA-MB-435 melanoma, 52.5%; in the assay with SW-620 colon, -53.3% (active); in the assay on MCF7 breast it was -24.8% (active); with HCT-116 colon, -81.3% (active). Further, the growth is -96.5% (active) with HCC-2998 colon, -66.2% (active) with KM12 colon and -75.9% (active) with MDA-MB-468 breast.

As for `COc1c2c(cc3c1C(CCc1ccccc1)N(C)CC3)OCO2` (stereo unspecified), the growth in the assay on T-47D breast was -22.3% (active); with BT-549 breast it was -28.8% (active); in the assay on MDA-MB-435 melanoma, 5.73% (active); with SW-620 colon it was 1.49% (active); in the assay with MCF7 breast, -34.4% (active); with HCT-116 colon, 3.07% (active). Besides, the growth with HCC-2998 colon was -31.5% (active); with KM12 colon, -28.3% (active); with MDA-MB-468 breast, -61.8% (active).

Regarding `O=C(Nc1nc2ccccc2s1)Nc1ccccc1Cl`, the growth was 68% with T-47D breast; 129% in the assay with BT-549 breast; 100% with MDA-MB-435 melanoma; 96.8% with SW-620 colon; 69% in the assay on MCF7 breast; 79.7% in the assay with HCT-116 colon. In addition, the values for the growth in the assay on HCC-2998 colon, with KM12 colon and in the assay with MDA-MB-468 breast were 97.3%, 93.1% and 97%, respectively.

Consider `N#Cc1cc(-c2ccnc(Nc3ccc(N4CCN(C5COC5)CC4)cc3)n2)ccc1N1CCCC1`, for which the growth in the assay on T-47D breast was 91%; in the assay on BT-549 breast it was 34.1%; with MDA-MB-435 melanoma, 66.9%; with SW-620 colon it was 72.7%; in the assay on MCF7 breast, 85.8%; in the assay with HCT-116 colon, 49%. The growth in the assay with HCC-2998 colon is 75.4%; in the assay on KM12 colon, 83.2%; in the assay on MDA-MB-468 breast, 38.8%.

In the case of `Cc1ccc2nc(SCc3ccccc3F)n(-c3ccccc3)c(=O)c2c1`, the growth with T-47D breast is 81.4%; in the assay on BT-549 breast, 107%; with MDA-MB-435 melanoma, 111%; in the assay on SW-620 colon it was 104%; with MCF7 breast, 89.2%; in the assay on HCT-116 colon, 68.2%. Moreover, the growth in the assay with HCC-2998 colon is 109%; in the assay with KM12 colon, 93.7%; in the assay on MDA-MB-468 breast, 89.3%.
